# Laboratory results from PubChem BioAssay.
# A number with no mark means an inactive call. For part of these data: Entries with a potency or affinity are not part of this list. The source made the active and inactive calls. Unless noted, how the calls were made is not given here.
# Legend:
# [1] = antimalarial activity against Dd2 strain (AID 2302;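 active means growth inhibition above 50% at the single 2 µM test dose, taken to imply half-maximal potency below 2 µM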;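 further: 0% = DMSO untreated growth and 100% = chloroquine plus artemisinin killed control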); settings: P. falciparum Dd2 in RBCs, LDH growth readout, 72 h; at 2 µM; active compounds read high
# [2] = HepG2 cytotoxicity, primary screen, cytotoxicity control for P. falciparum antimalarial project, cell-based, ATP luminescence (AID 2303;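 active means inhibition above 50%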;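 further: 0% = DMSO wells and 100% = digitonin-killed cells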); settings: HepG2 viability, 24-48 h, at 10 µM, active compounds read high
# [3] = target: L-lactate dehydrogenase (Plasmodium falciparum (isolate CDC / Honduras)) (UniProt Q27743); assay: PfLDH activity inhibition – cell lysate, 3D7 strain, counter-screen for P. falciparum growth inhibition project (AID 2304);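 further: 0% = vehicle and 100% = reference inhibitor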; settings: P. falciparum 3D7 crude extract, LDH APAD/NBT absorbance; at 2 µM; active compounds read high
# L-lactate dehydrogenase (Plasmodium falciparum (isolate CDC / Honduras)), sequence (Q27743 whole entry, looked up): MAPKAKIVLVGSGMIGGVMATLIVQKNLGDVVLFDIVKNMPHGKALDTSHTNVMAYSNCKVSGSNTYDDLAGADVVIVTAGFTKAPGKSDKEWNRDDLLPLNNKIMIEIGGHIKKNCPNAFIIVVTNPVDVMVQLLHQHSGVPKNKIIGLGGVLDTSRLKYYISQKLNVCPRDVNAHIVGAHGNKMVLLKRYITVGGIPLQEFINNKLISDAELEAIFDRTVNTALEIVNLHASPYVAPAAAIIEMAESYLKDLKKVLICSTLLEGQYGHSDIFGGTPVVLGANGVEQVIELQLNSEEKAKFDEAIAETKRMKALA
# [4] = inhibition of 3D7 malaria parasite growth – strain 3D7 (AID 2306);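 further: 0% = DMSO wells and 100% = chloroquine plus artemisinin control wells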; settings: P. falciparum 3D7 erythrocytic growth, LDH absorbance, 72 h; at 2 µM; active compounds read high
# [5] = target: Calcium-dependent protein kinase 1 (Plasmodium falciparum (isolate 3D7)) (UniProt P62344); assay: PfCDPK1 kinase inhibitors, biochemical, TCAMS library (AID 1159585; cut-off not given, nearly all actives have IC50 up to about 0.98 µM;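 further: inhibitors leave more ATP so luminescence rises with inhibition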); settings: recombinant PfCDPK1, Kinase-Glo ATP depletion luminescence
# Calcium-dependent protein kinase 1 (Plasmodium falciparum (isolate 3D7)), sequence (P62344 whole entry, looked up): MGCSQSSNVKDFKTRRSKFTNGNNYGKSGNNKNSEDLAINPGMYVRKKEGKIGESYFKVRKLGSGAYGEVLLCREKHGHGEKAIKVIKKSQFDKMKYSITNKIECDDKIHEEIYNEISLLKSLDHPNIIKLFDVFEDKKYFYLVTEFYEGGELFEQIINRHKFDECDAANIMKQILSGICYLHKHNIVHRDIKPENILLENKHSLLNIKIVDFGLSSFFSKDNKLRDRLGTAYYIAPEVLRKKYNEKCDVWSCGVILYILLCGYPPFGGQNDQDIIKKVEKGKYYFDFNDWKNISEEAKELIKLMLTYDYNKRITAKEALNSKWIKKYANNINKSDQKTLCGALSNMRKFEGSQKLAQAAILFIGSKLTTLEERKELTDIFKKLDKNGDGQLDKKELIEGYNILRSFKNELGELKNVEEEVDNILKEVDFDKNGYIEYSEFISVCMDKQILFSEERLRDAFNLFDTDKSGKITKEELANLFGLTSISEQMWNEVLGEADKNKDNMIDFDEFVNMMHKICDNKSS
# [6] = target: Plasmodium falciparum protein kinase 6 (PK6, PF3D7_1337100) (UniProt Q8IDW1); assay: PfPK6 kinase inhibitors, biochemical, TCAMS library (AID 1159586); settings: recombinant PfPK6, Kinase-Glo ATP depletion luminescence
# Plasmodium falciparum protein kinase 6 (PK6, PF3D7_1337100), sequence (Q8IDW1 1-305): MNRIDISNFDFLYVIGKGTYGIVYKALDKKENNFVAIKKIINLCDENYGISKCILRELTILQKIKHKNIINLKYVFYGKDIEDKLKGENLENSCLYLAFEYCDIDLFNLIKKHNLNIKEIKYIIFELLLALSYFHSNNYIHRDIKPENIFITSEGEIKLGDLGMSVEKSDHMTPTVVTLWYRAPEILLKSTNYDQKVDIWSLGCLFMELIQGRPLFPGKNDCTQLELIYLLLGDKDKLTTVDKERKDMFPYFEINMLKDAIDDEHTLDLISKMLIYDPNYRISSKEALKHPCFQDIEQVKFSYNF
# [7] = target: Protein kinase 7 (PK7), Plasmodium falciparum 3D7 (PF3D7_0213400) (UniProt Q7YTF7); assay: inhibition of Plasmodium PK7 catalytic activity – biochemical, TCAMS antimalarial set, Kinase-Glo luminescence (AID 1159587); settings: recombinant PfPK7, Kinase-Glo ATP depletion luminescence
# Protein kinase 7 (PK7), Plasmodium falciparum 3D7 (PF3D7_0213400), sequence (Q7YTF7 1-343): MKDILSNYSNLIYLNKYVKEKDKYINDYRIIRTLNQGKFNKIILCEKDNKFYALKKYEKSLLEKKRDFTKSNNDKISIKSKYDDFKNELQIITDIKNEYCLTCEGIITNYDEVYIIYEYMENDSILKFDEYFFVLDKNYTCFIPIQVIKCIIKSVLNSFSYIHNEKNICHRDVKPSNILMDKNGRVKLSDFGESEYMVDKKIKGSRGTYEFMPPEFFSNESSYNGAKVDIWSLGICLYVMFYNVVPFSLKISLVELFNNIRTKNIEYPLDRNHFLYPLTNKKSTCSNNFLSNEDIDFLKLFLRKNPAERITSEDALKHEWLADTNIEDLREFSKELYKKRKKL
# [8] = target: Calcium-dependent protein kinase 4 (Plasmodium falciparum (isolate 3D7)) (UniProt Q8IBS5); assay: PfCDPK4 kinase inhibitors, biochemical, TCAMS library (AID 1159588; cut-off not given, nearly all actives have IC50 up to about 0.91 µM); settings: recombinant PfCDPK4, Kinase-Glo ATP depletion luminescence
# Calcium-dependent protein kinase 4 (Plasmodium falciparum (isolate 3D7)), sequence (Q8IBS5 whole entry, looked up): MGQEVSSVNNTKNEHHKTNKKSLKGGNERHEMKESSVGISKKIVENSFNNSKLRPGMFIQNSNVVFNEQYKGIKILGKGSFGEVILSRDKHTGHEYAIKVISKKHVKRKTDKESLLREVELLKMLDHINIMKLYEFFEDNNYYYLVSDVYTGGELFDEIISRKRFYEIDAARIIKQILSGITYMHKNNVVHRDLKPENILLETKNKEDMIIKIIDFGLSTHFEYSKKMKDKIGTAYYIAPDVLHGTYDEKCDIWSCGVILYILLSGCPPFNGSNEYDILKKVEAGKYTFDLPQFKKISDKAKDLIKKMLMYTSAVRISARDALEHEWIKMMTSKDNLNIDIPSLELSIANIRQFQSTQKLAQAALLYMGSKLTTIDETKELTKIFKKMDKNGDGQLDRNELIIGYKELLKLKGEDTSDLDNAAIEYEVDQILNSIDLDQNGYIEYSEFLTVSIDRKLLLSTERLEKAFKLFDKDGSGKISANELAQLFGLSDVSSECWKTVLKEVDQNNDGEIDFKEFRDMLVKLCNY
Compound,growth inhibition [1],inhibition [2],inhibition [3],growth inhibition [4],outcome [5],outcome [6],outcome [7],outcome [8]
CCC(C)NS(=O)(=O)c1ccc2nc(Nc3ccc(C)cc3)n([C@H](C)C(C)(C)C)c2c1 (stereo partly drawn),98% (active),2%,0%,98% (active),inactive,inactive,inactive,inactive
CCC(CC)NCc1c(O)ccc2c(CNC(CC)CC)c(O)ccc12,94% (active),4%,0%,100% (active),inactive,inactive,inactive,inactive
CCCCCCCCCn1c(NCc2cc(Cl)ccc2O)nc2ccccc21,92% (active),13%,-4%,97% (active),inactive,inactive,inactive,inactive
Fc1cc(Cl)ccc1Nc1ccnc2cc(-c3ccc(CN4CCOCC4)o3)ccc12,98% (active),33%,0%,99% (active),inactive,inactive,inactive,inactive
c1ccc(CN2CCC(NCc3ccc(-c4cncc5ccccc45)cc3)CC2)cc1,19%,21%,-3%,98% (active),inactive,inactive,inactive,inactive
O=C(/C=C/c1ccc(Cl)c(Cl)c1)NCC(CCCN1CCC(c2c[nH]c3ccccc23)CC1)c1ccccc1 (stereo not drawn),46%,98% (active),3%,100% (active),inactive,inactive,inactive,inactive
O=C(/C=C/c1ccccc1Cl)Nc1ccc(Br)c(OCCN2CCC(O)(c3ccccc3)CC2)c1,85% (active),39%,0%,101% (active),inactive,inactive,inactive,inactive
CN(C)CCOc1ccc(-c2cc(-c3ccncc3)c(-c3ccc(Cl)c(O)c3)[nH]2)cc1,100% (active),25%,-2%,98% (active),inactive,inactive,inactive,inactive
COc1ccc(Nc2cc(C)nc(NCc3ccc4c(c3)OCO4)n2)cc1,78% (active),26%,-2%,99% (active),inactive,inactive,inactive,inactive
Cc1cccc2[nH]c(-c3ccc(-c4ccc(NC(=O)Nc5ccc(F)c(F)c5F)cc4)cc3)nc12,97% (active),51% (active),-1%,100% (active),inactive,inactive,inactive,inactive
CC(=O)Nc1ccc(CN2CCCN(c3cc(NC(=O)c4cccc(C)c4)ccn3)CC2)cc1,10%,-2%,-1%,92% (active),inactive,inactive,inactive,inactive
O=C(N[C@@H](Cc1ccccc1)C(=O)NCCN1CCOCC1)c1ccc(O)c(-c2ccc(Cl)c(Cl)c2)c1,31%,-4%,5%,97% (active),inactive,inactive,inactive,inactive
Cc1nc(-c2cccc(NCc3ccccc3)c2)[nH]c1C,48%,16%,1%,101% (active),inactive,inactive,inactive,inactive
CCNc1cc(C(=O)N[C@@H](Cc2ccccc2)[C@H](O)CN[C@H](C)c2ccccc2)cc(N2CCCC2=O)c1,99% (active),-1%,6%,97% (active),inactive,inactive,inactive,inactive
Cc1cc(N[C@@H](Cc2ccccc2)C(=O)NCc2cccc(F)c2)nc(NCCOc2ccccc2)n1,7%,0%,-3%,97% (active),inactive,inactive,inactive,inactive
CCN(CC)C(=S)N=Nc1c(O)[nH]c2c(C)cccc12,69% (active),28%,3%,94% (active),inactive,inactive,inactive,inactive
COc1ccc2nccc(NC(=O)C3(O)CCC(NCc4ncc5c(c4Cl)OCCO5)CC3)c2n1 (stereo not drawn),59% (active),21%,-1%,83% (active),inactive,inactive,inactive,inactive
Cn1nccc1C(=O)NCCNCc1cccc(-c2ccc(-c3nc4ccccc4[nH]3)cc2)c1,98% (active),19%,4%,100% (active),inactive,inactive,inactive,inactive
Cc1cc(N[C@@H](Cc2ccccc2)C(=O)NCCc2ccccc2)nc(NCCOc2ccccc2)n1,14%,10%,-3%,95% (active),inactive,inactive,inactive,inactive
CCCN(CCC)CCCNc1ccc(C(=O)Nc2ccc(OCC)cc2)cc1[N+](=O)[O-],2%,7%,-4%,89% (active),inactive,inactive,inactive,inactive
O=C(Nc1ccc(Cl)c(C(F)(F)F)c1)NC1CCN(CCCCCNC(=O)[C@@H]2C[C@H]2c2ccc(Cl)c(Cl)c2)CC1,41%,79% (active),-1%,100% (active),inactive,inactive,inactive,inactive
